IL-1B inflam inh: qHTS for Inhibitors of Inflammasome Signaling: IL-1-beta AlphaLISA Primary Screen. THP-1 LPS/ATP IL-1B secretion, AlphaLISA, 16 h; active compounds read low. activity change, % at 57.5 µM. actives 4.7% (n = 360,000); in the data active = activity change below about -50%; inconclusive = mostly about -30% to -49%
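THP-1 cells pretreated 1 hr with compounds (up to 57.5 uM final), then stimulated with LPS (250 ng/mL final) plus ATP (1.25 mM final); secreted IL-1B measured by AlphaLISA after 16 hr, decreased signal indicating inhibition.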
HepG2 viability: qHTS for Inhibitors of TGF-b: Cytotox Counterscreen. Potency, µM (doses to about 46.1 µM), hits mostly cytotoxic. AID 588856, 2011. HepG2 CAGA-GFP viability, ATP luminescence, 18 h. actives 0.76% (n = 410,000)
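CellTiter-Glo luminescence gave cytotoxicity after 18 hours at 37 degrees C. The cells were HepG2 CAGA-GFP in 1% FBS DMEM, stimulated with 500 pg/mL TGF-beta after compound addition. %Activity was normalised to no-cell wells (complete cell-killing) and DMSO (no toxicity), and curves were fitted and classified.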
TDP1 cell CPT: qHTS for Inhibitors of human tyrosyl-DNA phosphodiesterase 1 (TDP1): qHTS in cells in presence of CPT. AID 686979, 2013. chicken DT40 Tdp1-/-;hTDP1 cells + 20 nM CPT, ATP luminescence, 48 h. actives 12% (n = 420,000). Potency, µM (doses to about 46.2 µM), most hits filed as inhibitors; note: nearly all actives have a fitted effect of over 55% in size
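Chicken DT40 Tdp1-/- cells stably complemented with human TDP1 were seeded at 400 cells/well in medium containing 20 nM camptothecin, exposed to pin-transferred compounds, and grown at 37 °C for at least 48 hr. Viability was read as ATP luminescence.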
TDP1 inh: qHTS Assay for Inhibitors of Tyrosyl-DNA Phosphodiesterase (TDP1); Tyrosyl-DNA phosphodiesterase 1 (Homo sapiens), Q9NUW8; recombinant TDP1, AlphaScreen DNA substrate cleavage; Potency, µM (titrated, usually from 130 µM), hits mostly inhibitors; actives 0.28% (n = 350,000); note: nearly all actives have a fitted effect of over 40% in size
Target sequence (Q9NUW8 whole entry, looked up): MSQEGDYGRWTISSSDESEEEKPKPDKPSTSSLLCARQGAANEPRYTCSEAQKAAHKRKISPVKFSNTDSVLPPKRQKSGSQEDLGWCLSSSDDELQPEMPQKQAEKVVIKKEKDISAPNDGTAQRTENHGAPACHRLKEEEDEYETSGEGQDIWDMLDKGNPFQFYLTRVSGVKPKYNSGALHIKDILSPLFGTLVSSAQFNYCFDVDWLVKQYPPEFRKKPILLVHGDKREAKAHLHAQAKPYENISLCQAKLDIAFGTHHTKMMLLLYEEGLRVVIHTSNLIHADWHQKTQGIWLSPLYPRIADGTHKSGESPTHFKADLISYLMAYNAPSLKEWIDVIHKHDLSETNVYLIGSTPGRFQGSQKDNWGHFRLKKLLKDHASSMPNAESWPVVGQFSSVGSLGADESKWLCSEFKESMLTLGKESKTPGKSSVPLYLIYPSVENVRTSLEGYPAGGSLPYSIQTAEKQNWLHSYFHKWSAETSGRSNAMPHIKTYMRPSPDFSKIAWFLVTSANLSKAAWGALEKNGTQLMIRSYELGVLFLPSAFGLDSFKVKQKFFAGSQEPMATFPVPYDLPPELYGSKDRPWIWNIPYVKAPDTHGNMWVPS
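Tdp1 1 nM final; 15 min RT w/ cpd; substrate 15 nM, 5 min; beads 10 ug/ml, 10 min; AlphaScreen read. Neg ctrl: no enzyme.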
TGFb SMAD3 inh: qHTS for Inhibitors of TGF-b; HepG2 CAGA-GFP TGF-b/SMAD3 reporter, GFP fluorescence, 18 h; TGF-beta stimulated, 500 pg/mL final; Potency, µM (series often up to 46.1 µM), most hits filed as inhibitors; actives 1.2% (n = 410,000); note: nearly all actives have a fitted effect of over 65% in size
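Using HEPG2 CAGA-GFP reporter cells at 1000 cells/well, we pinned test compounds, stimulated with recombinant TGF-beta (500 pg/mL final) and measured total well GFP after 18 h.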
TDP1 cell noCPT: qHTS for Inhibitors of human tyrosyl-DNA phosphodiesterase 1 (TDP1): qHTS in cells in absence of CPT | DT40 Tdp1-/- hTDP1 cells, no CPT, ATP luminescence, 48 h | Potency, µM (titrated, usually from 46.2 µM), most hits filed as inhibitors | actives 15% (n = 420,000) | AID 686978, 2013; note: nearly all actives have a fitted effect of over 55% in size
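Seeded 400 DT40-hTDP1 cells/well (vehicle DMSO, no 20 nM CPT); pinned compounds; ≥48 hr at 37 °C; CellTiter-Glo luminescence as viability measure.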
Numbers stand for hits; i = inactive; ? = inconclusive; nt = no result shown; ! = a repeat was not active; [ ] = another dose, or the depositor's remark. Sampled rows, rich in hits. Any-hit rate of the full collection: about 18%. Unless noted, calls come from the whole dose curve; as a rule, active = well fitted curve in the direction sought with a large enough effect; inconclusive = small, poorly fitted or top-dose-only effect, or another doubt; inactive = no such curve, though single readings can be large; an effect the other way counts as inactive or inconclusive.

SMILES | IL-1B inflam inh | HepG2 viability | TDP1 cell CPT | TDP1 inh | TGFb SMAD3 inh | TDP1 cell noCPT
O=C(NCCc1c[nH]c2ccccc12)C(=O)Nc1cc2c3c(c1)CC(=O)N3CCC2 | i | i | ? | nt | i | ?
CC(=O)c1ccc(NC(=O)CSc2cn(CC(=O)N(C(C)C)C(C)C)c3ccccc23)cc1 | nt | i | ? | i | ? | 15µM
O=C(ONC1=NCCCCC1)c1ccc(Cl)cc1 | i | i | 20.6µM | i | i | 14.6µM
Cc1c(Nc2nc(C(F)(F)F)nc3ccccc23)c(=O)n(-c2ccccc2)n1C | i | i | i | i | i | i
NC(=NCCCCCCN=C(N)/N=C(\N)Nc1ccc(Cl)cc1)/N=C(\N)Nc1ccc(Cl)cc1 | -100! | i | 16µM! | i | ? | 13µM!
O=C(Cn1c(=O)oc2cc(S(=O)(=O)N3CCCC3)ccc21)Nc1ccccc1Br | i | i | ? | i | i | i
Cc1cccc(N(C)c2ncnc3onc(-c4ccc(F)cc4)c23)c1C | i | i | ? | nt | i | 16µM
CC(=O)N1c2ccc(S(=O)(=O)NCC3CCC(C(=O)Nc4ccc(F)cc4)CC3)cc2CC1C (configuration not stated) | nt | i | 16µM | i | i | 16µM
COc1ccc(C)c2sc(NNC(=O)COc3ccccc3)nc12 | nt | nt | nt | i | nt | nt
COc1ccc(NS(=O)(=O)c2ccc(NC(=S)NCC3CCCO3)cc2)cc1 (configuration not stated) | i | i | 15µM | i | i | ?
O=S(=O)(O)c1cccc2cccc(Nc3ccccc3)c12 | i | i | i | nt | i | i
CC(C)N(Cc1nc(-c2ccc(Cl)cc2)no1)C(=O)c1cccs1 | i | i | i | i | i | ?
Fc1ccc(F)c(C2=NNC(=Nc3ccccc3F)SC2)c1 | i | i | ? | i | ? | 16µM
CCCCN1C=CC(=C2C(=O)c3ccccc3C2=O)C=C1 | i | i | ? | i | i | ?
Cc1ccc(C)c(N(C)C(=O)c2cc3c(=O)[nH]c4ccc(C)cc4c3s2)c1 | i | i | 16µM | nt | i | 4.1µM
COc1ccc(C)cc1S(=O)(=O)Nc1cccc(-c2ccc(N3CCCC3)nn2)c1 | nt | i | i | i | i | i
COc1cccc(-c2ccc3ncnc(N4CCOCC4)c3c2)c1 | nt | nt | 14.6µM | nt | nt | 25.9µM
CC1CCCN(C(=O)COc2ccc(-c3ccccc3)cc2)C1 (configuration not stated) | ? | i | ? | i | i | 14.6µM
O=C1C=C(Nc2ccccc2C(=O)O)c2ccccc2C1=O | i | 16µM | ? | i | ? | ?
CC1Sc2ccc(S(=O)(=O)N3CCC(C(=O)NCc4ccccc4)CC3)cc2NC1=O (configuration not stated) | i | i | ? | i | i | ?
Cc1cc(C)n(-c2ccc(NC(=O)C3CCCCN3C(=O)c3cc(C)oc3C)cc2)n1 (configuration not stated) | i | i | 15µM | i | i | ?
CC(C)CCNC(=O)C(C)N(C(=O)c1snc(C(N)=O)c1N)c1cnc2ccccc2c1 (configuration not stated) | i | i | i | i | i | ?
O=C(CN1CCCCC1)Nc1nc(-c2ccc(Cl)cc2)cs1 | -82 | i | ? | nt | i | i
Cc1cccc(C)c1NC(=O)c1cc(S(=O)(=O)N2CCc3ccccc32)cn1C | i | i | i | nt | i | i
COc1ccccc1CNC(=O)C1(C)CCN1C(=O)Cc1ccc(-c2ccccc2)cc1 (configuration not stated) | i | i | 16.4µM | nt | i | 14.6µM
SMILES | IL-1B inflam inh | HepG2 viability | TDP1 cell CPT | TDP1 inh | TGFb SMAD3 inh | TDP1 cell noCPT
COc1ccc(C(=O)/C=C2/C(=O)Nc3ccccc32)c(OC)c1 | -101 | 10µM | 4.1µM | nt | 13µM | 2.6µM
COc1ccc(-c2nc3cc(NC(=O)Cc4ccc(Cl)cc4)ccc3o2)cc1OC | nt | i | 16µM | i[12.3 µM] | ? | 13µM
C=CCNc1nc(C(=O)OCC(=O)NCc2ccccc2OC)cs1 | i | i | i | nt | i | i
CCCc1cc(=O)n2[nH]c(SCc3ccc(Cl)cc3)nc2n1 | -71.9 | i | ? | nt | i | i
Cc1cc(S(=O)(=O)C(CNC(=O)c2ccc(F)c(F)c2)c2cccs2)ccc1F (configuration not stated) | nt | i | i | i | i | i
COc1cc(C(=O)NC(=S)N(CCc2ccccc2)CCc2ccccc2)cc(OC)c1OC | i | i | 23µM | i | ? | 21µM
COc1ccc2c(c1)c(=O)oc1cc(OCC(=O)N3CCc4ccccc4C3)ccc12 | i | i | ? | 12.6µM | i | ?
CCCc1cc(=O)n2nc(N3CCC(C(=O)Nc4c(F)c(F)c(F)c(F)c4F)CC3)sc2n1 | i | i | i | i | i | i
O=C(c1ccc(COc2ccc(Cl)cc2)cc1)N1CCCCC1 | -63 | i | ? | i | i | ?
Cc1cccnc1-c1cccc2c1OC(CNC(=O)C(=O)c1ccccc1)C2 (configuration not stated) | nt | nt | ? | nt | nt | i
Cc1cccc(N(CC(=O)Nc2ccccc2C(F)(F)F)S(=O)(=O)c2ccccc2)c1C | nt | i | 16.4µM | nt | i | 14.6µM
CC1CCCCN1CCCNC(=O)CCCN1C(=O)c2cccnc2Sc2ccccc21 (configuration not stated) | i | i | i | i | i | i
COc1ccccc1Nc1nc(-c2sc(N)nc2C)cs1 | i | i | i | nt | i | ?
O=C(O)C(Cc1ccc(F)cc1)c1ccccc1 (configuration not stated) | i | i | i | nt | i | i
CCOc1ccc(Nc2c(S(=O)(=O)c3ccc(Cl)cc3)cnc3ccc(OC)cc23)cc1 | nt | i | ? | i | i | ?
CCN1C(=O)/C(=C\c2nc3ccccc3c(=O)n2CC)c2ccccc21 | -86 | i | 16µM | i | i | 29µM
CCc1nc2c(cnn2-c2ccc(F)cc2)c(=O)n1-c1ccc(N2CCC(C)CC2)cc1 | i | i | 16µM | i | i | 15µM
CCc1cccc(NC(=O)CN2C(=O)COc3ccc(S(=O)(=O)N4CCC(C)CC4)cc32)c1 | nt | i | i | i | i | i
COc1cc(C2c3c(oc4ccccc4c3=O)C(=O)N2c2nccs2)ccc1O (configuration not stated) | i | i | i | nt | i | i
COc1ccc(CN2C(=O)C(CC(=O)NCCCCc3ccccc3)CC(C(=O)N3CCCCCC3)=C2C)cc1 (configuration not stated) | nt | nt | 21µM | nt | nt | 21µM
CCN(C(=O)CSc1nc2ccccc2n1Cc1ccc(C(=O)OC)cc1)c1ccccc1 | nt | i | 21µM | i | ? | 13µM

From PubChem BioAssay
